These results are taken from PubChem BioAssay (NCATS).

Molecules are shown by their SMILES. Records with an inconclusive call do not appear. The source made the active and inactive calls. Unless noted, calls follow the shape of the dose curve; as a rule, active = well fitted curve in the direction sought with a large enough effect; inconclusive = small, poorly fitted or top-dose-only effect, or another doubt; inactive = no such curve, though single readings can be large; an effect the other way counts as inactive or inconclusive.

A short description of test [1]: Cytometric Cell-Based qHTS for Inhibitors of the mTORC1 Signaling Pathway in MEF (Tsc2-/-, p53-/-) Cells (AID 2660).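 Also: Tsc2 and p53 null MEFs carrying empty vector with compound for 24 h; percent of cells above a phospho-rpS6 to PI ratio cutoff in each well; series mostly up to about 38 µM.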 The gist of the method:
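Readout: Alexa-488 phospho-rpS6 (Ser235/236) intensity divided by PI intensity, thresholded against 7.5 nM rapamycin wells and reported as % positive cells. PI cell count served as the viability measure. Compound exposure was 24 hrs at 37 degree Celsius.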
Background: In qHTS, concentration-response curves come from the screen itself.

Test [2] in a line: High Content Imaging Cell-Based qHTS for Inhibitors of the mTORC1 Signaling Pathway in MEF (Tsc2-/-, p53-/-) Cells (AID 2666).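 Also: percent of cells scored positive for phospho-rpS6 Ser235/236 immunostaining by imaging.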 A digest of the protocol: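 Cells were plated, dosed with compound after 24 hrs, and incubated another 24 hrs at 37 degree Celsius. Fixed cells were immunostained for phospho-rpS6 Ser235/236 and counterstained, and the normalized signal was scored as % active cells against rapamycin and DMSO controls.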

The nature of test [3]: High Content Imaging Cell-Based qHTS for Inhibitors of the mTORC1 Signaling Pathway in MEF Cells (AID 2667). Also: potency is read from the fitted curve at half-maximal effect. A digest of the protocol:
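Immunofluorescence for rpS6 phosphorylation in MEFs of Tsc2-/-, p53-/- background rescued with WT Tsc2. Compound exposure lasted 24 hrs. Inhibition was scored against rapamycin-treated control wells.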

In test [4] the target is Ubiquitin carboxyl-terminal hydrolase 2 (Homo sapiens) (UniProt O75604). In words: qHTS Validation Assay for Inhibitors of Ubiquitin-specific Protease USP2a Using CHOP2 as the Reporter (AID 463106). Also: potency is read from the fitted curve at half-maximal effect. A digest of the protocol: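 10nM USP2 core + cpd, 30min RT; add 25nM Ub-CHOP2/25nM substrate; 60min RT; FI 485/531nm. Buffer Tris pH 8.0, CaCl2, BME, CHAPS. Norm. to NEM = 100% inhibition; time-zero read flags fluorescent artifacts.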
Sequence of Ubiquitin carboxyl-terminal hydrolase 2 (Homo sapiens) (O75604 whole entry, looked up): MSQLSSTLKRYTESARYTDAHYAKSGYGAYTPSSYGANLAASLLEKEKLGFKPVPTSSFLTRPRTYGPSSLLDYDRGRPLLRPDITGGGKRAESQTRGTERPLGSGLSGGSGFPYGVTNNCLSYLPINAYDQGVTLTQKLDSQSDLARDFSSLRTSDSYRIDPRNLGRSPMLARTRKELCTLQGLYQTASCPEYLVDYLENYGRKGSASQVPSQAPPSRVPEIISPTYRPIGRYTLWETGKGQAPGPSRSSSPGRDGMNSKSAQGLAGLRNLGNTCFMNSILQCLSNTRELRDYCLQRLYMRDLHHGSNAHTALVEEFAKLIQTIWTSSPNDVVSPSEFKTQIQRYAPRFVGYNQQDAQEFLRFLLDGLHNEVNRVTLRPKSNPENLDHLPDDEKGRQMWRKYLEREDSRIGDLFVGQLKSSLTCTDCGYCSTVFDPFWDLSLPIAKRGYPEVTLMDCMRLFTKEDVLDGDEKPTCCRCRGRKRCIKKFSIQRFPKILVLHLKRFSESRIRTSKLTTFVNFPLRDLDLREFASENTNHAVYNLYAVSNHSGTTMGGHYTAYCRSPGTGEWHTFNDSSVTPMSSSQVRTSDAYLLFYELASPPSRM

The target of test [5] is DNA polymerase III PolC-type (Bacillus subtilis (strain 168)) (UniProt P13267). In words: qHTS Validation Assay for the Inhibitors of DNA Replication in Gram-Positive Bacteria (AID 485295).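 Also: reconstituted holoenzyme with PolC plus beta clamp SSB and primase; PicoGreen fluorescence of double-stranded DNA made on primed circular M13 template; series mostly up to about 57 µM.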 The gist of the method:
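Primed replication of single-stranded M13Gori by a four-protein B. subtilis holoenzyme is measured at room temperature. Double-stranded product is quantified by PicoGreen fluorescence after an EDTA stop; inhibition is scaled between DMSO and EDTA controls.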

Test [6] addresses Tumor susceptibility gene 101 protein (Homo sapiens) (UniProt Q99816). Description: qHTS Validation Assay for Iinhibitors of HIV-1 Budding by Blocking the Interaction of PTAP/TSG101 (AID 485342; calls by dose curve). A digest of the protocol:
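Fluorescence anisotropy measured PTAP-Tsg101 interaction. Final concentrations were 10 uM protein domain and 50 nM labeled peptide, equilibrated 20 min at room temperature.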

Test [7] can be described thus: qHTS Validation Assay to Find Inhibitors of Chronic Active B-Cell Receptor Signaling (AID 485345; active = well fitted curve in the direction sought with a large enough effect in the main read-out, with a control signal flat, not every such curve was filed as active). The gist of the method:
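Read-out: ratio of filter-corrected green (IkappaBalpha fusion) to red (native) luciferase signal in doxycycline-induced TMD8 cells after 4 h at 37C. Titration spanned 46 uM–3 nM; Data were normalised to basal cells and 10 uM MG-132 wells.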

Test [8] concerns the target Beta-2 adrenergic receptor (Homo sapiens) (UniProt P07550). In words: qHTS validation assay of beta-arrestin-biased ligands of beta2-adrenergic receptor (AID 485366). The gist of the method: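 Tango cells (recombinant beta2-AR with recombinant beta-arrestin; recruitment releases tTA driving luciferase) were treated with compounds titrated up to 46 microM for 18 hr at 37 degrees C. Luminescence gave %Activity, and concentration-response curves were curve-classified.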

Test [9] can be described thus: Cytometry Cell-Based qHTS for Inhibitors of the mTORC1 Signaling Pathway in MEF cells (AID 2668).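 Also: Tsc2-/- p53-/- mouse embryonic fibroblasts stably re-expressing wild-type Tsc2; percent cells positive for phospho-rpS6 Ser235/236 relative to propidium iodide stain; series mostly up to about 38 µM.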 The gist of the method:
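Pathway inhibition in WT Tsc2-rescued Tsc2-/-, p53-/- MEFs is measured as the Alexa-488 phospho-rpS6 to propidium iodide intensity ratio after 24 hrs of compound at 37 degree Celsius. PI-stained cell number gives viability.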

Sequence of Beta-2 adrenergic receptor (Homo sapiens) (P07550 whole entry, looked up): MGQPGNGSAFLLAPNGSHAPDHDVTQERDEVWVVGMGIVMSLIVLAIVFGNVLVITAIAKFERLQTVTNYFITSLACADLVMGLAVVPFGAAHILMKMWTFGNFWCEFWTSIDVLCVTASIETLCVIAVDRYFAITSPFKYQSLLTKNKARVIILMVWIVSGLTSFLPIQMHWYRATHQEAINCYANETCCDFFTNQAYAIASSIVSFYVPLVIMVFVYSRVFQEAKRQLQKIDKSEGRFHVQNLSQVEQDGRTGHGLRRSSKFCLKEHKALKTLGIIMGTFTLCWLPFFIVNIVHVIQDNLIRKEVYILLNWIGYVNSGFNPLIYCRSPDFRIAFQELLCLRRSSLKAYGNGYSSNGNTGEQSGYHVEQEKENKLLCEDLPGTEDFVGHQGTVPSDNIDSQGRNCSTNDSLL
Sequence of DNA polymerase III PolC-type (Bacillus subtilis (strain 168)) (P13267 whole entry, looked up): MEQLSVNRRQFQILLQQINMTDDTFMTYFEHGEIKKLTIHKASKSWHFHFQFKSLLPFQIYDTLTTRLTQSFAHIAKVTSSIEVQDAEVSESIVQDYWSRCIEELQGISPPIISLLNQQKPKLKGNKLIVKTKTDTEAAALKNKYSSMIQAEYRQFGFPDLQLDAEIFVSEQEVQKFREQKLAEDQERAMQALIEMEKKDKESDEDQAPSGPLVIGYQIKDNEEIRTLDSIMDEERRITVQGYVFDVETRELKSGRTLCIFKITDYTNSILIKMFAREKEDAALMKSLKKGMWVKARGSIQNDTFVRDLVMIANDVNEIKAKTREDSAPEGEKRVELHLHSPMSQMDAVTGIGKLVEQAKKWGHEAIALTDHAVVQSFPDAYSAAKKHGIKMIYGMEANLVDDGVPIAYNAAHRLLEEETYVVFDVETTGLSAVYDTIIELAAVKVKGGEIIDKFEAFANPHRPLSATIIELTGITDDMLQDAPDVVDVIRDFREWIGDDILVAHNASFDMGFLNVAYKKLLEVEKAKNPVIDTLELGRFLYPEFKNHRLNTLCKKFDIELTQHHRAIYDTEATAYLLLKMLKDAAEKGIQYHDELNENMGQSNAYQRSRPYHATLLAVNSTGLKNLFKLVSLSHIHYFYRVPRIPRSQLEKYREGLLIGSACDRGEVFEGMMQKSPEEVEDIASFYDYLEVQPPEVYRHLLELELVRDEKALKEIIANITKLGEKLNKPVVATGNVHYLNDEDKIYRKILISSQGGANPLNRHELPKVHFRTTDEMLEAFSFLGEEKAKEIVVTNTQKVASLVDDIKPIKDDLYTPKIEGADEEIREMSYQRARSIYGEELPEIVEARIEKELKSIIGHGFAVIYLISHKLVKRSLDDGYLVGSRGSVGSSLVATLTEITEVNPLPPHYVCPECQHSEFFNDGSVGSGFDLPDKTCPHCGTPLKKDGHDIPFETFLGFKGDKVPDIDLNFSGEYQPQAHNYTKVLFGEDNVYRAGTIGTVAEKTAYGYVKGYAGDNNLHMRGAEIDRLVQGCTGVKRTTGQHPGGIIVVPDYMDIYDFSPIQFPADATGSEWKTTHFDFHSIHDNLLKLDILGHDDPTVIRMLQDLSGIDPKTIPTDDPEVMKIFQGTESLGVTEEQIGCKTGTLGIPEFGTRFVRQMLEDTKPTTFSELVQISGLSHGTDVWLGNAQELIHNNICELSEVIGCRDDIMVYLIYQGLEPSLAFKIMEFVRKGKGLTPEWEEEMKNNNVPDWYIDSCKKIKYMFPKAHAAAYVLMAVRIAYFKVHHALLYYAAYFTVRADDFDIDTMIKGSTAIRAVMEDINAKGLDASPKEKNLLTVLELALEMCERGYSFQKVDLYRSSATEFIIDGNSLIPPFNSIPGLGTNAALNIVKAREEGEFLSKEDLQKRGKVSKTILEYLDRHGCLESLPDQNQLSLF
Sequence of Tumor susceptibility gene 101 protein (Homo sapiens) (Q99816 whole entry, looked up, the tested form may be a part): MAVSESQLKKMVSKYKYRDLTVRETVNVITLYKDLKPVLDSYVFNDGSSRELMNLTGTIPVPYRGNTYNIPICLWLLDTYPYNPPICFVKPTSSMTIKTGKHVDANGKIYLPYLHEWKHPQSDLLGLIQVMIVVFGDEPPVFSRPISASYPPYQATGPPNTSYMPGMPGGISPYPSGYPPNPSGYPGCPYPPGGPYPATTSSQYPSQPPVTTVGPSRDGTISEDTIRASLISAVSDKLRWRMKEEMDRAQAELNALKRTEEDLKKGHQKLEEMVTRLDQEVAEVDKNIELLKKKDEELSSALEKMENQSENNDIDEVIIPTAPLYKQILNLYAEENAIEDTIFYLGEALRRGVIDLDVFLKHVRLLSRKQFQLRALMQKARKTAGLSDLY

Consider `CC(C)ON([C@@H](C(=O)NO)C(C)C)S(=O)(=O)c1ccc(-c2ccccc2)cc1`, for which the compound was called inactive in test [1], in [6], in [7] and in test [8]. Besides, the Potency entry in test [2], in test [4] and in [5] was “inactive” throughout. In addition, the Potency in [3] is 5.85 µM (active).

In the case of `Nc1nc(Cl)nc2c1ncn2[C@@H]1O[C@H](COP(=O)(O)OP(=O)(O)OP(=O)(O)O)[C@@H](O)[C@H]1O`, the call in [1], in test [6] and in test [8] was inactive. Further, the Potency result in test [2], in [3], in test [9], in test [4] and in test [5] was “inactive” each time.

On to `CO/S(=N\S(=O)(=O)c1ccc(Cl)cc1)c1ccc([N+](=O)[O-])cc1` (stereo unspecified), for which the compound was classed as inactive in test [1], in test [6], in test [7] and in [8]. Further, the Potency entry in test [2], in test [3], in test [9], in test [4] and in [5] was “inactive” throughout.

As for `COc1cc(SC)ccc1C(=O)N1CCC(Cc2ccccc2)CC1`, the compound was classed as inactive in test [1], in test [6] and in test [8]. Further, the Potency entry in test [2], in test [3], in [9], in test [4] and in test [5] was “inactive” throughout.

With `CNC(=O)[C@H]1O[C@@H](n2cnc3c(NCc4ccc(N)cc4)ncnc32)[C@H](O)[C@@H]1O`, the call in test [1], in test [6] and in test [8] was inactive. Besides, the Potency entry in [2], in test [3], in [9] and in test [4] was “inactive” each time.

In the case of `C[N+]1(C)CCC(OC(=O)C(c2ccccc2)c2ccccc2)CC1`, the compound was called inactive in test [1], in test [6], in [7] and in test [8]. Further, the Potency entry in test [2], in test [3], in [4] and in [5] was “inactive” throughout.

Turning to `OC[C@H]1O[C@@H](n2cnc3c(Nc4ccccc4)ncnc32)[C@H](O)[C@@H]1O`, the call in test [1] and in test [6] was inactive. The Potency result in test [2], in test [3], in test [9] and in test [4] was “inactive” throughout.

In the case of `C=CC(=O)c1ccc(CCCCCC)cc1`, the outcome in test [1], in test [6] and in test [8] was inactive. Also, the Potency entry in test [2], in [3], in [9] and in [4] was “inactive” each time.

On to `C#C[C@]1(O)CC[C@H]2[C@@H]3CCC4=Cc5oncc5CC4(C)[C@H]3CCC21C` (stereo partly specified), for which the compound was classed as inactive in test [1] and in [6]. For the same compound, the Potency entry in [2], in [9], in test [4] and in test [5] was “inactive” in each case.

Take `CC1OC1P(=O)(O)O` (stereo unspecified): the call in test [1], in [6] and in test [7] was inactive. Besides, the Potency result in test [2], in [3], in test [9], in test [4] and in test [5] was “inactive” each time.

Consider `N.N.N.N.N.N.N.N.N.N.N.N.N.N.O.O.[Ru+4].[Ru+5].[Ru+5]`, for which the compound was called inactive in [1], in [6] and in [8]. Further, the Potency result in [2], in [3] and in [9] was “inactive” in each case.

Take `Nc1ncnc2c1ncn2[C@@H]1O[C@H](COP(=O)(O)OP(=O)(O)OP(=O)(O)OP(=O)(O)OC[C@@H]2O[C@H](n3cnc4c(N)ncnc43)[C@@H](O)[C@H]2O)[C@@H](O)[C@H]1O`: the call in test [1], in test [6] and in test [8] was inactive. Further, the Potency entry in test [2], in test [3], in [9], in test [4] and in test [5] was “inactive” throughout.

For `O=C(O)CC1CC(c2ccccc2)=NO1` (stereo unspecified), the compound was called inactive in test [1], in test [6], in test [7] and in test [8]. Further, the Potency entry in test [2], in test [3], in [9], in test [4] and in [5] was “inactive” throughout.

For the compound `OCC1O[C@H]([S-])[C@H](O)[C@@H](O)[C@@H]1O.[Au+]` (stereo partly specified), the call in test [1], in test [6] and in test [8] was inactive. The Potency result in [2], in test [3], in [9] and in test [5] was “inactive” in each case. Further, the Potency in test [4] was 18.5 µM (active).

Consider `CSc1nc(N)c2ncn([C@@H]3O[C@H](COP(=O)(O)OP(=O)(O)OP(=O)(O)O)[C@@H](O)[C@H]3O)c2n1`, for which the compound was classed as inactive in test [1] and in test [6]. Also, the Potency entry in [2], in test [9], in test [4] and in test [5] was “inactive” in each case.

Consider `Clc1ccc(N2CCN(Cc3cc4ccccn4n3)CC2)cc1`, for which the result in test [1], in [6] and in test [7] was inactive. For the same compound, the Potency entry in test [2], in test [3], in [9], in [4] and in test [5] was “inactive” throughout.

On to `O=C(c1ccc(Cl)cc1)N1CCN(c2ccc([N+](=O)[O-])c3ncccc23)CC1`, for which the compound was classed as inactive in [1], in test [6], in test [7] and in test [8]. For the same compound, the Potency entry in test [2], in [3], in test [4] and in [5] was “inactive” throughout.

With `CCc1c(C(=O)NCCc2ccc(N3CCCCC3)cc2)[nH]c2ccc(Cl)cc12`, the outcome in test [1], in test [6], in [7] and in [8] was inactive. Also, the Potency entry in test [2], in [3], in test [9], in test [4] and in test [5] was “inactive” each time.

As for `C[N+]1(C)C2CC(OC(=O)[C@H](CO)c3ccccc3)CC1C1OC12` (stereo partly specified), the result in test [1], in [6], in test [7] and in [8] was inactive. For the same compound, the Potency result in test [2], in [3], in [9] and in test [4] was “inactive” each time.

Regarding `Nc1nc(SCc2ccc([N+](=O)[O-])cc2)c2ncn([C@@H]3O[C@H](CO)[C@@H](O)[C@H]3O)c2n1`, the result in test [1] and in [6] was inactive. In addition, the Potency entry in [2], in test [9], in test [4] and in [5] was “inactive” throughout.
